According to PubChem BioAssay AID1347426 (Functional Genomics Laboratory (NCATS/FGL), 2020):
Screen size: about 31,000 sequences; about 1,400 (4.5%) were called active.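 Rule for the calls: active = median seed-adjusted z-score above 1 or below -1; inactive = the rest.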 The full list was thinned out, with actives kept by preference.

assay: Novel Modifiers of Survival Motor Neuron (SMN) Protein: Gene Identification via Genome-wide siRNA Screen; conditions: HEK293T SMN2-luciferase reporter, siRNA knockdown, 72 h; actives lie on both sides;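 note: luminescence tracks full-length SMN protein made from the SMN2 reporter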
In short: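 Genome-wide siRNA screen (10418 genes, 3 siRNAs each, 1 pmol per well) by reverse transfection in HEK293T cells stably carrying an SMN2-luciferase reporter; luminescence after 72 hours, normalized to negative-control siRNA, log10-transformed, MAD-scored.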

| Sequence | median seed-adjusted z-score |
| --- | --- |
| GCAGAUCUCGCUACAGGGATT against SFRS2B | -0.272 (inactive) |
| GGACAUUCUAGAGAAAGAATT against SUPT5H | -4.02 (active) |
| GUUUGUAGGUCGUCAGAAATT against NDUFS6 | -0.0128 (inactive) |
| GGUGGAUGCUCAAUCCAGATT against FOXO1 | 0.0591 (inactive) |
| ACAUGCAGCUGGUAAGGAUTT against MFSD4 | -1.89 (active) |
| GCAGUACUCUGCUACCUGATT against IL22RA1 | -1.14 (active) |
| GAGAGAUCAUUGCAAAGCATT against HNRNPM | 0.499 (inactive) |
| CAAUCGUCCAAUGAUCUUATT against PCDHB1 | 0.342 (inactive) |
| GCAAGACAAGUGAAGUCAATT against CNBP | -1.14 (active) |
| GCAUCUUCACCAAAGUCAUTT against RHEBL1 | -0.268 (inactive) |
| UGAGGACAAGGAUUUGGAATT against EIF2S2 | 0.576 (inactive) |
| UCCUAACCUCAGAAACUGATT against CAPS | -1.25 (active) |
| GGGUUUUAGUAACCUUAGATT against SUCNR1 | 0 (inactive) |
| GGCUAUACAUGGAUAGCAATT against SLITRK1 | 0.215 (inactive) |
| GCGACUCCUAGAGAACAAATT against LSG1 | 1.31 (active) |
| GCUACGAAAUGCUUGCUCATT against GALT | 0.484 (inactive) |
| CAUUCACGAUCUUCCCGUATT against MYO16 | -0.072 (inactive) |
| CUAUAUGAAUCACUAUACATT against ZNF181 | -0.154 (inactive) |
| GCUUCAGAGUCAACGGACATT against MICB | 0.162 (inactive) |
| CCAUUUGGAUAUCAAAGUATT against ILF2 | -0.19 (inactive) |
| CCUGUACGAUGAGAUAGAATT against CYFIP2 | -0.322 (inactive) |
| GAGUCAAAUUUGUGAAGAATT against GLO1 | -0.0827 (inactive) |

| Sequence | median seed-adjusted z-score |
| --- | --- |
| GAAUUUGCGAUGUACUUAATT against CSNK1A1 | -0.608 (inactive) |
| GACGCGGUAUGUAGACAUATT against NAT8B | 0.206 (inactive) |
| GAACCUCGUUUCGAAAUUUTT against RIOK2 | -0.16 (inactive) |
| GAACAAAUCUGCGAGAUCATT against DIRAS2 | -1.25 (active) |
| GCGAAGUGUUCAGACCAAATT against HEATR1 | -0.115 (inactive) |
| GUGACCUUGUCAUUCCGUATT against RGS5 | 0 (inactive) |
| CCUAUUCACUUUACACUGUTT against AKR7A2 | 0.192 (inactive) |
| GAAAGUUCAAGUACAGUGATT against CYP2E1 | 0.81 (inactive) |
| CCACCAUCCUACAAGCCUUTT against CYP2S1 | -0.196 (inactive) |
| GGGCAUGUUUCGUACCGUUTT against MYH10 | 0.0877 (inactive) |
| GACUUGAGCUAAAUGGUCATT against SIAH1 | 1.5 (active) |
| CCCACACUCUAGACUGAAATT against MEF2D | 0.0021 (inactive) |
| GCCUGACUGUAACACCCAATT against TXN2 | 0.87 (inactive) |
| GAAUUUUGUGGUUACACUATT against POLR1D | -0.0409 (inactive) |
| CAGAAUAAAUCACACCCUATT against INSL3 | -0.037 (inactive) |
| GCCUUAUGUAUGCACAGAATT against HKR1 | -0.358 (inactive) |
| GGAUCUCACAGGUUCCGUUTT against LARS2 | 0.25 (inactive) |
| CAACGGCAGGAAAUUCUAATT against KLRA1 | 0.918 (inactive) |
| CCGGCAAGAUUAUCGAGUATT against HCFC1 | 1.47 (active) |
| CCAGAGUCCUGUUCGAUUUTT against USP30 | -0.646 (inactive) |
| GGGAGUGACAUAUCCAAGATT against CCL26 | -0.01 (inactive) |
| UGGACACCGUCACCAUGAATT against GPR78 | 0.607 (inactive) |

| Sequence | median seed-adjusted z-score |
| --- | --- |
| GGCUUAUGGGUGUUCGGAUTT against POLK | -0.102 (inactive) |
| CUAUCACUCUGGAACUGGATT against SMC2 | -0.052 (inactive) |
| UCAAGGCCCUGUGCGCUAATT against PPP4C | 1.15 (active) |
| CCAUGAUCCUGAUAGGCAATT against PLAT | 0.246 (inactive) |
| CAUCUACUGUCAUUAACCATT against ITIH5 | -0.289 (inactive) |
| GCUUCAUUGUGGACCGGCATT against GALNTL4 | 0 (inactive) |
| CAAUAGGAUUAUCAUGAGATT against MRS2 | 1.38 (active) |
| CGUGAUCAAUAGGAAAAUUTT against CCL8 | 0.436 (inactive) |
| UGACCUUUCCUAUCUAUAATT against MCART6 | 0.714 (inactive) |
| GGAUAUCACAGAAGGAUAUTT against ANXA4 | -0.0932 (inactive) |
| CCAUCGUCAACAUACGGAATT against TRIT1 | 0.794 (inactive) |
| GAGCUGCAACUGACAUCUUTT against PLTP | 1.09 (active) |
| CAACUUCUAUAGUCGAAUATT against TXNDC3 | -0.649 (inactive) |
| CAACCACCCUCACAUCAUUTT against NUAK2 | -0.0601 (inactive) |
| CAACCAUCCCAUGUCUGUUTT against NMNAT2 | -1.58 (active) |
| CGGUGACUGUGAACGGCAATT against DNAJB8 | -1.09 (active) |
| CAGUGAGGUGAAACAAAUATT against DNAJC8 | -1.62 (active) |
| GUCAGAUACAUGAACCAGATT against JMJD1A | 0.466 (inactive) |
| GAGGUUCCCUAAUUUCCAATT against HIF1AN | -0.0315 (inactive) |
| CCCUACAUGUGAACAACGATT against PRPF8 | -1.54 (active) |
| UAGGGAAGCUGAAAGUGCATT against OXER1 | -0.471 (inactive) |
| CAGUCUUCAUUGCUACUAATT against NFE2L2 | -0.596 (inactive) |

| Sequence | median seed-adjusted z-score |
| --- | --- |
| CGAUAUAUGUGAUAUGCGUTT against ZNF740 | -0.914 (inactive) |
| GGAGUGCAAAAGGAACGAATT against APIP | -0.0945 (inactive) |
| AGGUCUUUCCCAACGAGGATT against UBE2S | 0.348 (inactive) |
| CAAAGGAUGUCAUUCGUAATT against CKAP5 | -1.87 (active) |
| GAGCGUGACUGGGUUCUAATT against DDX5 | 0.891 (inactive) |
| GCUAAGUACAAAUCAUUCATT against FCN1 | 0.346 (inactive) |
| GGGAUACAUUUAAGCGCAATT against SYTL2 | 0.211 (inactive) |
| GAAUUGCUCCUAAUGUCAATT against MYB | 0.307 (inactive) |
| GCAUUGAAACGAAUGGGAATT against UBA5 | -0.105 (inactive) |
| GGCAUUACGUUUCUAGGUATT against AQP6 | 0.008 (inactive) |
| GAGGCUCGGUAAUCAAUGATT against DERL1 | 0.22 (inactive) |
| GCAUUUUCCGCCUACCACATT against POLM | -1.55 (active) |
| CGACAUUGCCCUGCUCAAATT against ELA2B | -0.154 (inactive) |
| GAUGGAUCUUUACAGUUGATT against METTL4 | 0.244 (inactive) |
| CCACAGAUGUGCAUAAACATT against NFKB2 | -0.132 (inactive) |
| CGUCUUUCCAGAAUUCAAATT against HGS | 1.16 (active) |
| CCAACGAGCGAGCAGCUUATT against BARX1 | 1.63 (active) |
| GCAACAGCAUUAUGACCCATT against COL10A1 | -0.0291 (inactive) |
| CAAUCUAUUAAGAAAUGUUTT against RPE | 0.616 (inactive) |
| CGUCGAAUGUUUAAAGUCUTT against ITFG1 | -0.417 (inactive) |
| GAACGAGUCCUUUACUACATT against GFM1 | -0.0641 (inactive) |
| CUAUCAUGGAAGAUGCUGATT against B3GNT4 | 0.124 (inactive) |

| Sequence | median seed-adjusted z-score |
| --- | --- |
| GCAUAUUCCAAACUAGUGATT against STARD6 | 0.0605 (inactive) |
| GCCUGACUUCGACUGCUCATT against GFER | 0.402 (inactive) |
| GCCUUUACCCUUGAAGAAATT against ME3 | 0.166 (inactive) |
| CGAAGACUGUCUGAGACAATT against GPR52 | -1.17 (active) |
| GCACCUACUUCAUCUAUAGTT against EDA | 0.316 (inactive) |
| UCCCGGGAAUUAAAACUUATT against EPHA6 | 0.0445 (inactive) |
| CACUCGUUCCGGUUCCUUUTT against ZNF439 | -0.26 (inactive) |
| GCGAAUCCAGGAUCAAGAATT against TRIP4 | -0.0385 (inactive) |
| UCUGCUAUUUGGUCCUGAATT against TOMM34 | -0.503 (inactive) |
| GAAGGACAUGUACAAGAAATT against ITPKA | -0.136 (inactive) |
| GUACCUUGAGAAGAAAUUUTT against ACCN1 | -0.325 (inactive) |
| ACAUGUUUUUAGAAUUGCUTT against TST | 0 (inactive) |
| CAGUGUUAGUGGAUUCAGATT against TMEM87B | -0.51 (inactive) |
| GACCGUACGAGGCAAGUAATT against PAX1 | -0.111 (inactive) |
| CCAUCAUGCUUGAUCGGGATT against SLC4A4 | 0.43 (inactive) |
| GGAUCCCUAUGUUCGGAAATT against AP2B1 | -0.214 (inactive) |
| GCGUUAUCCUCGUACCUUUTT against STC2 | -0.00039 (inactive) |
| GCAAGUGUUUUGAUCAAAATT against ZNF662 | 0.352 (inactive) |
| GUAUCGCUGUUUCUACGGUTT against LILRA1 | -0.231 (inactive) |
| GGCUAGUGAUAUACUAUAUTT against RPS6KA6 | -0.0821 (inactive) |
